Assay outcomes: PubChem, National Center for Advancing Translational Sciences (NCATS)
HCV inh = blocks hepatitis C virus; Huh7.5.1 HCVcc-Cre infection, luciferase reporter, 44 h; hit rate 3.4% among 340,000; Potency, µM (series often up to 41.8 µM), without a hit: top-dose activity change, negative = inhibition, most hits filed as inhibitors; also: % is scaled to controls: 0 for no effect and ±100 for the full control effect
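1,000 cells/well; 4 h culture; + compound; + HCVcc-Cre (~0.5 moi); 44 h; luciferase substrate, RT 15 min; read 15 sec.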
SARS PLpro yeast = SARS-CoV PLP inhibition in yeast. S. cerevisiae expressing SARS-CoV PLpro, growth rescue. Potency, µM (top dose mostly 32.9 µM), without a hit: top-dose activity, positive = growth rescue, actives largely listed as activators. hit rate 0.19% among 330,000. AID 485353; calls by dose curve; also: 0% is about no effect; nearly all actives have a fitted effect of over 55% in size
Pf growth 48h = inhibits P. falciparum growth in the first generation, 48 h; Potency, µM (highest dose often 28.7 µM), without a hit: at the top dose activity change, negative = inhibition, most hits filed as inhibitors; AID 504832; hit rate 5.9% among 310,000; P. falciparum luciferase growth in erythrocytes, 48 h; also: % is scaled to controls: 0 for no effect and ±100 for the full control effect
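In quantitative HTS format, infected erythrocytes bearing luciferase-reporter parasites were treated for a single generation at 37 C. Luminescence after adding detection reagent served as the growth measure.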
NS1 function inh = blocks influenza NS1 protein function | Potency, µM (doses to about 46.1 µM), inactives show at the highest dose activity, positive = more growth | hit rate 0.4% among 270,000 | AID 2326; calls by dose curve; also: actives are rising curves; nearly all actives have a fitted effect of over 50% in size
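A cell-based growth assay was used: compounds that relieve NS1-induced slow growth of budding yeast raise OD600. Assay medium was yeast nitrogen base with ammonium sulphate and -URA supplement, pH 6.0, with 2% galactose.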
Pf growth 96h = P. falciparum growth inhibition at 96 hour, primary screen for plastid delayed-death inhibitors; P. falciparum luciferase reporter growth, 96 h; Potency, µM (series often up to 28.7 µM), for inactives: at the highest dose activity change, negative = inhibition, hits mostly inhibitors; hit rate 6.9% among 320,000; also: % is scaled to controls: 0 for no effect and ±100 for the full control effect
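Parasite growth measured via integrated firefly luciferase reporter in P. falciparum. Infected erythrocytes at 2% hematocrit, 0.05% parasitemia final were treated 96 hours at 37 C under 5% CO2, and luminescence was read.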
AMA1 RON2 block = inhibitors of Plasmodium falciparum AMA1-RON2 interaction; AlphaScreen AMA1-biotinylated RON2 peptide binding; Potency, µM (series often up to 58.2 µM), inactives show at the highest dose activity change, negative = inhibition, most hits filed as inhibitors; hit rate 0.2% among 360,000; AID 720542;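 also: 0% = vehicle wells and -100% = peptide control; nearly all actives have a fitted effect of over 45% in size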
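AMA1 (3D7) with his tag at 25 nM final met compounds first, then biotinylated RON2 peptide at 25 nM; detection used donor plus acceptor beads, 10 µg/mL apiece, read by AlphaScreen after 30 min at room temperature.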
An asterisk follows results filed as active; ? = inconclusive; · = no result given; [ ] = dose if it differs, or a comment. Hits are enriched below; roughly 12% of the tested compounds scored in any of these assays. Unless noted, calls follow the shape of the dose curve; as a rule, active = well fitted curve in the direction sought with a large enough effect; inconclusive = small, poorly fitted or top-dose-only effect, or another doubt; inactive = no such curve, though single readings can be large; an effect the other way counts as inactive or inconclusive. Potency is read from the fitted curve at half-maximal effect.

SMILES	HCV inh	SARS PLpro yeast	Pf growth 48h	NS1 function inh	Pf growth 96h	AMA1 RON2 block
Clc1ccc(Nc2ccc(NCc3ccccc3)nn2)cc1	?	11.5%	4.65µM*	-22.3%	1.85µM*	-8.8%
Cn1c(=O)[nH]c(=O)c2c1nc(SCC(=O)Nc1ccccc1)n2Cc1ccccc1	11.2µM*	1.4%	11.7µM*	8.3%	9.28µM*	-10.7%
CCOC(=O)c1cnc(SC)nc1Oc1cccc(NS(=O)(=O)c2ccccc2)c1	10µM*	-3.6%	-5.6%	-7.1%	?	11.9%
CN(Cc1ccc2nonc2c1)Cc1nc(CC2CC2)no1	12.0%	-0.3%	38.5%	1.6%	2.33µM*	1.5%
CSc1cccc(NC(=O)C2CCN(S(=O)(=O)c3ccc(F)cc3)CC2)c1	11.2µM*	·	?	-59.2%	?	-7.7%
CC1(C(=O)OCC(=O)Nc2nc(-c3ccc(F)c(F)c3)cs2)CC1(Cl)Cl (stereo not drawn)	?	0.0%	4.9%	-4.6%	34.8%	-20.4%
C[N+](C)(CCOc1ccccc1)Cc1ccccc1 (tested in a mixture with another compound)	·	?	10.4µM*	8.4%	41.1%	-1.5%
CCOc1ccccc1N1CCN(CC(=O)N(CC(C)C)c2c(N)n(CC(C)C)c(=O)[nH]c2=O)CC1	28.6%	-1.4%	8.9%	·	-10.5%	-6.9%
Cc1cc(C(=O)CCl)c(C)n1-c1c(C)n(C)n(-c2ccccc2)c1=O	8.91µM*	1.7%	8.28µM*	0.6%	6.57µM*	-1.9%
Cc1cc(NC(=O)CCCSc2nc(-c3ccco3)cc(C(F)(F)F)n2)no1	2.3%	1.8%	-4.5%	-2.0%	·	6.0%
N#C/C(=C\c1ccc(O)cc1)C(=O)N1CCCC1	6.1%	0.3%	-15.1%	3.6%	-25.3%	3.4%
Cc1cc(C)n2c(Br)c(CN3CCCC(C)C3)nc2n1 (stereo not drawn)	7.6%	15.1%	0.9%	·	21.7%	-7.6%
Cc1ccc(C(=O)N/C(=C/c2ccccc2)C(=O)NC(Cc2ccccc2)C(=O)O)cc1 (stereo not drawn)	-1.9%	-0.9%	3.9%	7.3%	25.1%	-14.8%
CCOc1ccc(OCCSc2ccc(S(=O)(=O)N3CCN(C)CC3)cn2)cc1	11.2µM*	9.8%	?	·	14.7µM*	-28.7%
CC(C)NCC(O)(c1ccc(Cl)cc1)c1ccc(Cl)cc1	-29.2%	1.1%	11.7µM*	·	1.47µM*	7.9%
CCCCNC(=O)O/N=C(\N)CS(=O)(=O)C(C)(C)C	-9.6%	0.9%	51.0%	-31.9%	39.0%	-15.0%
CCOc1ccc(CCNC(=O)c2ccc3nc(CC)c(CC)nc3c2)cc1	?	1.3%	-11.6%	7.1%	13.1µM*	0.0%
COc1cccc(C(c2nnnn2Cc2ccccc2)N2CCN(C3CCCC3)CC2)c1OC (stereo not drawn)	-7.0%	-0.3%	-5.2%	-1.3%	2.33µM*	-1.2%
CCOc1ccccc1Nc1nc(-c2cccnc2)cs1	10µM*	-6.1%	13.1µM*	-80.1%	0.3%	-22.1%
Cc1ccc(S(=O)(=O)NC23CC4CC(CC(C4)C2)C3)cc1	?	1.2%	14.7µM*	·	?	-8.5%
CCOC(=O)C1(Cc2ccccc2)CCCN(CCCn2cccn2)C1 (stereo not drawn)	6.2%	0.4%	?	3.0%	0.0%	-7.3%
COc1ccc(NC(=O)CN2CCN(C(=S)NC3CCCC3)CC2)cc1	8.8%	0.3%	31.7%	7.0%	27.9%	2.7%
Cc1cccc(-c2noc(CCCC(=O)NC3CCCCC3)n2)c1	-30.2%	2.1%	-2.0%	0.3%	12.4%	4.1%
CN(C(=O)C1CCC(=O)N(CCCN2CCCC2=O)C1)C(C1CC1)C1CC1 (stereo not drawn)	0.9%	-9.6%	9.3%	3.1%	37.2%	-5.8%
CC(NC(=O)C1CCCN(S(=O)(=O)c2cccs2)C1)c1ccccc1 (stereo not drawn)	2.2%	-1.7%	?	-8.7%	?	26.2%
SMILES	HCV inh	SARS PLpro yeast	Pf growth 48h	NS1 function inh	Pf growth 96h	AMA1 RON2 block
Cc1ccc(/C=N/Nc2nncc(-c3ccccc3)n2)o1	?	-3.3%	3.6%	·	?	18.2%
CCOC(=O)Cn1c(N2CCOCC2)nc2c1c(=O)[nH]c(=O)n2C	12.2%	0.3%	-7.0%	0.5%	11.7µM*	2.4%
CC1=C(C(=O)OC(C)(C)C)C(c2ccco2)C(C#N)=C(N)O1 (stereo not drawn)	-13.2%	1.9%	0.1%	-6.2%	2.08µM*	1.0%
CCOC(=O)C1(Cc2ccc(Cl)cc2)CCN(C(=O)c2cc(C)nc(C)n2)CC1	7.7%	0.2%	0.7%	-4.2%	?	-15.3%
Brc1cccc(CN2CCCCCC2)c1	9.4%	-3.7%	8.7%	1.1%	-16.5%	?
COC(=O)CC1C(=O)NCCN1C(=O)CSc1nnnn1-c1ccc(Cl)cc1 (stereo not drawn)	6.9%	-0.6%	89.0%	·	20.8%	15.6%
CCCCn1c(N)c(N(CC(C)C)C(=O)c2cc(S(=O)(=O)N3CCCCC3)ccc2C)c(=O)[nH]c1=O	5.3%	0.2%	6.1%	·	12.0%	15.1%
c1ccc(COC(CN2CCCCCC2)CN2CCCCCC2)cc1	10µM*	0.5%	?	4.8%	-26.7%	4.5%
Cn1c(N)c(C(=O)COC(=O)C2(c3ccc(Cl)cc3)CCCC2)c(=O)n(C)c1=O	0.8%	0.9%	3.7µM*	-3.2%	·	-1.2%
OC12CCCCC1C(c1ccc3c(c1)OCO3)N(Cc1ccc(F)cc1)CC2 (stereo not drawn)	-20.3%	-0.7%	13.1µM*	5.6%	9.28µM*	-9.1%
CCc1ccc2nc(NC3=NCN(CCN4CCOCC4)CN3)nc(C)c2c1	·	-11.3%	-57.1%	-4.4%	7.4%	·
CCOc1ccccc1NS(=O)(=O)c1cccc2nsnc12	6.9%	-3.0%	-4.7%	2.9%	·	-9.9%
O=C(COC(=O)CCc1ccccc1)Nc1cc([N+](=O)[O-])ccc1F	8.1%	-2.6%	?	-14.5%	2.6%	-3.9%
CCN1CCN(c2ncc(C(=O)N3CCCc4ccccc43)c3ccccc23)CC1	?	-3.2%	?	-0.7%	11.7µM*	-7.1%
CCC1=C(OC(=O)N(CC)CC)N2C(=O)OC(=NCCc3c[nH]c4ccccc34)[C@]2(Cc2ccccc2)[C@H]2C1=CC[C@H]1C(=O)NC(=O)[C@H]12	-1.8%	1.9%	?	-5.6%	11.7µM*	-14.8%
CC(=S)/C=C1\Sc2ccccc2N1C	2.2%	12.5%	?	17.0%	?	-17.0%
Cc1nc(Nc2cnc(/C=C/c3cc(C(=O)Nc4cccc(C(F)(F)F)c4)ccc3C)cn2)cc(N2CCNCC2)n1	-8.6%[8.37 µM]	3.7%	0.738µM*	-20.8%	?	15.5%
Cc1cc(C(=O)Nc2c(C)nn(Cc3ccccc3Cl)c2C)no1	5.4%	-2.8%	2.62µM*	-9.2%	4.3%	7.9%
